Results filed as inconclusive are left out. Calls of active or inactive are those of the source.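 How the source made its calls, unless noted: active means efflux inhibition above 0.42, the validation set average plus 4 SD; inconclusive means no clear call, values can overlap the other calls; inactive means the rest.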
What was measured:
[1] = rapamycin-like changes in RPL19A-GFP expression – cell-based, S. cerevisiae, multiplex flow cytometry, primary screen (AID 1862; in the data active means percent of DMSO control GFP below about 86%;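 further: lower values mimic rapamycin by blocking the RPL19A rise seen in DMSO cells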); details: S. cerevisiae RPL19A-GFP strain, flow cytometry fluorescence, 3 h; at 10 µM; stronger effect = lower value
[2] = TOR pathway GLN3 branch reporter MEP2-GFP changes – S. cerevisiae, multiplex flow cytometry, primary screen (AID 1867;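 active means GFP response, as percent of the DMSO control, above the screen-wide mean plus 3 SD, about 139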;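 further: median GFP channel fluorescence of barcode-gated MEP2-GFP cells measured by flow cytometry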); details: S. cerevisiae MEP2-GFP strain, 3 h, at 10 µM, stronger effect = higher value, 100% means same as DMSO wells
[3] = TOR pathway RTG branch CIT2 reporter changes – S. cerevisiae, GFP fusion, multiplex flow cytometry, primary screen (AID 1870;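 active means percent response above a set limit, the screen-wide mean plus 3 SD, cut at about 130% in these data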;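 further: barcoded CIT2-GFP strain pooled with four other GFP strains with rapamycin as positive control; median GFP fluorescence per well over plate mean of DMSO wells so 100% = DMSO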); details: S. cerevisiae CIT2-GFP expression, 3 h, at 10 µM, stronger effect = higher value
[4] = TOR pathway LAP4-GFP level changes – S. cerevisiae, multiplex flow cytometry, primary screen (AID 1873;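 active means GFP signal, as percent of the solvent control, above the screen mean plus 3 SD, about 149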); details: S. cerevisiae LAP4-GFP expression, 3 h, at 10 µM, stronger effect = higher value
[5] = yeast AGP1-GFP level changes, GLN3 branch – cell-based, multiplex flow cytometry, S. cerevisiae, primary screen (AID 1887;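 active means GFP signal above the screen-wide mean plus 3 SD, that is over about 124.5% of the solvent control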;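 further: AGP1-GFP fusion strain of S. cerevisiae within a five-strain barcoded multiplex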); details: 3 h, at 10 µM, stronger effect = higher value
[6] = hit retest on RPL19A-GFP reporter strain – cell-based, S. cerevisiae, flow cytometry, cherry picks, mother/daughter gates, confirmation (AID 2270;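 active means GFP response below 50% of the DMSO control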); details: 3 h, at 10 µM, stronger effect = lower value, 100 = same GFP as DMSO wells
[7] = yeast TOR pathway reporter LAP4-GFP change – cell-based, cherry picks, flow cytometry, mother/daughter gates, confirmation (AID 2271;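 active means GFP response above 150% of the DMSO control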;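 further: ratio of sample to DMSO plate mean so 100% equals DMSO level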); details: S. cerevisiae LAP4-GFP strain, 3 h, at 10 µM, stronger effect = higher value, 100 means same as DMSO control
[8] = TOR pathway reporter MEP2-GFP, retest of hits – S. cerevisiae, flow cytometry GFP, cherry picks, confirmation (AID 2272;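 active means GFP response above 150% of the DMSO control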;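 further: ratio of well signal to plate DMSO mean so 100% equals DMSO level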); details: S. cerevisiae MEP2-GFP strain, 3 h, at 10 µM, stronger effect = higher value
[9] = TOR pathway CIT2 reporter hit retest – S. cerevisiae, GFP fusion, cherry picks, mother/daughter gates, confirmation (AID 2274;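 active means GFP response above 150% of the DMSO level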); details: S. cerevisiae CIT2-GFP strain, flow cytometry, 3 h, at 10 µM, stronger effect = higher value
[10] = reduced mouse 2C T cell binding to pMHC/ICAM-1 vesicles – MLPCN validation set, flow cytometry, LFA-1/ICAM-1 modulator project, pilot screen (AID 2523;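 active means response below a set limit, under 55% cells CD8-positive and vesicle-bound, and CD8 cells' 90th-percentile brightness under 279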;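 on vesicle binding response: mean PE anti-B7-1 fluorescence of CD8+ cells relative to row control; 100% = QL9-loaded vesicles with DMSO vehicle in the same plate row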); details: 2C mouse CD8+ T cells, at 7 µM, stronger effect = lower value; double positive events: measured here: CD8+/vesicle+ event percentage
[11] = target: Integrin beta-1 (Homo sapiens) + Integrin alpha-4 (Homo sapiens) (UniProt P13612+P05556); assay: alpha4beta1 integrin LIBS antibody binding reduction – U937 cells, HUTS-21 mAb, flow cytometry, validation set, VLA-4 allosteric modulator project, pilot screen (AID 2674;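 active means inhibition above 50%, about 3 SD of the validation set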;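 further: antibody binding induced by the VLA-4 ligand LDV present at three times its Kd; 0% = LDV ligand with antibody and no compound and 100% = antibody without LDV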); details: HUTS-21 LIBS mAb binding, at 6.7 µM, stronger effect = higher value, binding induced by LDV ligand
Sequence of Integrin beta-1 (Homo sapiens) + Integrin alpha-4 (Homo sapiens) (P05556 whole entry, looked up): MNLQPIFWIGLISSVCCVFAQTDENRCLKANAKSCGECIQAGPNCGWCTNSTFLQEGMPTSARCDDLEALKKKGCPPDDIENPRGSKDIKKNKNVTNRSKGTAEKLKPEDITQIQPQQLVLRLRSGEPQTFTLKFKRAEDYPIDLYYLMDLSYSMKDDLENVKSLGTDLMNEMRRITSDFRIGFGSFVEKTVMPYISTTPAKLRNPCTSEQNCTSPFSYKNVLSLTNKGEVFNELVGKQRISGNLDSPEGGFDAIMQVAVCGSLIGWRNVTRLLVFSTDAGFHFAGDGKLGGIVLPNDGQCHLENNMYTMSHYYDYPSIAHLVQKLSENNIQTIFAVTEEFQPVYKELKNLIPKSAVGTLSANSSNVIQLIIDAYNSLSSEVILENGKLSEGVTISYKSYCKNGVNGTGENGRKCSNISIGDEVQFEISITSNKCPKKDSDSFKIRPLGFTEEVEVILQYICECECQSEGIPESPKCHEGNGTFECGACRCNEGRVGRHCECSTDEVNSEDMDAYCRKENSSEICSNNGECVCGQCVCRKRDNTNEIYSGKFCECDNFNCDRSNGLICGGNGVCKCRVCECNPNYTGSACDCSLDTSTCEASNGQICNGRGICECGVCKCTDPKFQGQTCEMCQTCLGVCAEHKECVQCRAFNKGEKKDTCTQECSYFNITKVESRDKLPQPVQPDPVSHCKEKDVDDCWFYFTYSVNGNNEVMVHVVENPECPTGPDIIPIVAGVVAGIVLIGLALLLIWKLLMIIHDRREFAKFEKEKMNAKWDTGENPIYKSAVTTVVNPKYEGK
Sequence of Integrin beta-1 (Homo sapiens) + Integrin alpha-4 (Homo sapiens) (P13612 whole entry, looked up): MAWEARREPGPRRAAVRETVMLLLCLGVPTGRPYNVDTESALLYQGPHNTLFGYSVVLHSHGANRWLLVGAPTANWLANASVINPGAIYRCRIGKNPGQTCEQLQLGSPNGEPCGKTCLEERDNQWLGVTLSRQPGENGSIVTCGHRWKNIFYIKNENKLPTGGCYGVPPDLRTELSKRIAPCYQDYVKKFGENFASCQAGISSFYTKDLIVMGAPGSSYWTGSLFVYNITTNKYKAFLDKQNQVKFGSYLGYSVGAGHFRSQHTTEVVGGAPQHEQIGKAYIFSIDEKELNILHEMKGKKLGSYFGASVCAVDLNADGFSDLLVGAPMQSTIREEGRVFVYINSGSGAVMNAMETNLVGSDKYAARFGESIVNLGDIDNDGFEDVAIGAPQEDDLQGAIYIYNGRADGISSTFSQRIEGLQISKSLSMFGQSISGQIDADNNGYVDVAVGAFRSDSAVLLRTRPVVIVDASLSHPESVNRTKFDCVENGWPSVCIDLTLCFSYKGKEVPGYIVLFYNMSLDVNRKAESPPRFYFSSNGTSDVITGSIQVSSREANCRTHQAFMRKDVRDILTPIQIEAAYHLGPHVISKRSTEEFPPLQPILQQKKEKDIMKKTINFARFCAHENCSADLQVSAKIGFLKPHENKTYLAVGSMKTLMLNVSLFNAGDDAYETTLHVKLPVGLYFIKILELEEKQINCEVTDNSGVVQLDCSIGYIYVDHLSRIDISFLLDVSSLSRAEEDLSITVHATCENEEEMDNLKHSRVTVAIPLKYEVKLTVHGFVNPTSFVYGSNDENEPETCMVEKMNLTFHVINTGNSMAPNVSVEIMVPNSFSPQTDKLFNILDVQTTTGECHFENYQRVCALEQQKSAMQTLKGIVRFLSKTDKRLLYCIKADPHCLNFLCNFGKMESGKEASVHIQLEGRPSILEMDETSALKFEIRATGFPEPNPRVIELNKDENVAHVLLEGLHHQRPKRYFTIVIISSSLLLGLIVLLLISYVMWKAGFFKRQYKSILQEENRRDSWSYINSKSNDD

[12] = calorie-restriction mimetic ROS inhibitors, yeast – validation compound set, pilot screen (AID 2706;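 active means superoxide response below 65% of plate, a cut near 3 SD across the whole screen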;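 further: yeast exposed to compound for one week at 30 degrees C before staining; 100% = mean of all compound wells on the same plate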); details: S. cerevisiae aging, superoxide DHE fluorescence; at 10 µM; stronger effect = lower value
[13] = target: Beta-adrenergic receptor kinase 1 (Homo sapiens) (UniProt P25098); assay: GRK2 binders displacing RNA aptamer, biochemical, validation, human GRK2, bead flow cytometry (AID 488806;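 active means aptamer binding inhibition above 30%, about 3 SD of noise from non-fluorescent compounds; inactive means inhibition at or below 30%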); details: bead-bound GRK2, FAM-aptamer displacement, at 10 µM, stronger effect = higher value
Sequence of Beta-adrenergic receptor kinase 1 (Homo sapiens) (P25098 whole entry, looked up): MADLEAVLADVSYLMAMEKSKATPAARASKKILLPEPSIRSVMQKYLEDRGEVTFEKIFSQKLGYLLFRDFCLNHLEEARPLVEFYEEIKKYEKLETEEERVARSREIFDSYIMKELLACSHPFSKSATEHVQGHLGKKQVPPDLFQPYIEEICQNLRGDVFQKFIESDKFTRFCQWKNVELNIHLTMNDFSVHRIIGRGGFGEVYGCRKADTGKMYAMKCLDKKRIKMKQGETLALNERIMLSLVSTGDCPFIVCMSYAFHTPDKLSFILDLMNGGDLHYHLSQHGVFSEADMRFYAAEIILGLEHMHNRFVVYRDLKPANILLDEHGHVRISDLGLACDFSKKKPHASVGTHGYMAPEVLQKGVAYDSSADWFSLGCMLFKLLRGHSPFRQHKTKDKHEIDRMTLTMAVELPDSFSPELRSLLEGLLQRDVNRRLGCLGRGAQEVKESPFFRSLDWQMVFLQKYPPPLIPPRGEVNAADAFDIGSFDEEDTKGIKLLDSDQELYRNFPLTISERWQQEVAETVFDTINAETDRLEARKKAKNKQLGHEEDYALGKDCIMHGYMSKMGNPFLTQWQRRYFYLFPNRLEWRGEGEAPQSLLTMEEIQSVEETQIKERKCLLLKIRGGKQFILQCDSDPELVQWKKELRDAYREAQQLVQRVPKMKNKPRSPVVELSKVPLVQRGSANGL

[14] = target: Beta-2 adrenergic receptor (Homo sapiens) (UniProt P07550); assay: agonist-induced loss of surface beta2AR – cell-based, FAP fluorogen, flow cytometry, validation set, pilot screen (AID 504459;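 active means percent response above 42, roughly 3 SD of non-fluorescent test compounds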;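 further: agonist-driven loss of surface beta2AR via internalization measured by FAP dye flow cytometry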); details: Am2.2-beta2AR cells, at 10 µM, stronger effect = higher value
Sequence of Beta-2 adrenergic receptor (Homo sapiens) (P07550 whole entry, looked up): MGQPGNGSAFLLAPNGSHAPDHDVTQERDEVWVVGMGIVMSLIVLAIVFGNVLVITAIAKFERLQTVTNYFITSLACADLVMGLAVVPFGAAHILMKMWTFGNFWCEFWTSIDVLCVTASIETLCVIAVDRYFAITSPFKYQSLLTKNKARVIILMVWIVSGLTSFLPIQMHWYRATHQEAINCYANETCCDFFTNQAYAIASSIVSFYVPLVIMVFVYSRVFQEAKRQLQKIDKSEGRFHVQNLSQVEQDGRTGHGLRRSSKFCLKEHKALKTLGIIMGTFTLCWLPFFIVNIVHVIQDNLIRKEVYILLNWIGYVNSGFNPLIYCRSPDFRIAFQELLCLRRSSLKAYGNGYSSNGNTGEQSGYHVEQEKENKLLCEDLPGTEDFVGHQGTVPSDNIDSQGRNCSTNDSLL

[15] = target: AP-2 complex subunit beta (Homo sapiens) (UniProt P63010); assay: beta-arrestin/AP2 interaction blockers – biochemical, validation set, GST-AP2 beads, flow cytometry, pilot screen (AID 504541;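 active means inhibition above 54%, about 3 SD of non-fluorescent compounds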;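 further: AP2 carries R879A mutation and is captured from E. coli lysate; bead-bound FITC arrestin peptide fluorescence measuring arrestin peptide binding to AP2; 0% = DMSO wells and 100% = excess unlabeled arrestin peptide control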); details: FITC arrestin peptide, at 10 µM, stronger effect = higher value, AP2 beta2 appendage fragment, R879A mutant
Sequence of AP-2 complex subunit beta (Homo sapiens) (P63010 whole entry, looked up, the tested form may be a part, one chain of several): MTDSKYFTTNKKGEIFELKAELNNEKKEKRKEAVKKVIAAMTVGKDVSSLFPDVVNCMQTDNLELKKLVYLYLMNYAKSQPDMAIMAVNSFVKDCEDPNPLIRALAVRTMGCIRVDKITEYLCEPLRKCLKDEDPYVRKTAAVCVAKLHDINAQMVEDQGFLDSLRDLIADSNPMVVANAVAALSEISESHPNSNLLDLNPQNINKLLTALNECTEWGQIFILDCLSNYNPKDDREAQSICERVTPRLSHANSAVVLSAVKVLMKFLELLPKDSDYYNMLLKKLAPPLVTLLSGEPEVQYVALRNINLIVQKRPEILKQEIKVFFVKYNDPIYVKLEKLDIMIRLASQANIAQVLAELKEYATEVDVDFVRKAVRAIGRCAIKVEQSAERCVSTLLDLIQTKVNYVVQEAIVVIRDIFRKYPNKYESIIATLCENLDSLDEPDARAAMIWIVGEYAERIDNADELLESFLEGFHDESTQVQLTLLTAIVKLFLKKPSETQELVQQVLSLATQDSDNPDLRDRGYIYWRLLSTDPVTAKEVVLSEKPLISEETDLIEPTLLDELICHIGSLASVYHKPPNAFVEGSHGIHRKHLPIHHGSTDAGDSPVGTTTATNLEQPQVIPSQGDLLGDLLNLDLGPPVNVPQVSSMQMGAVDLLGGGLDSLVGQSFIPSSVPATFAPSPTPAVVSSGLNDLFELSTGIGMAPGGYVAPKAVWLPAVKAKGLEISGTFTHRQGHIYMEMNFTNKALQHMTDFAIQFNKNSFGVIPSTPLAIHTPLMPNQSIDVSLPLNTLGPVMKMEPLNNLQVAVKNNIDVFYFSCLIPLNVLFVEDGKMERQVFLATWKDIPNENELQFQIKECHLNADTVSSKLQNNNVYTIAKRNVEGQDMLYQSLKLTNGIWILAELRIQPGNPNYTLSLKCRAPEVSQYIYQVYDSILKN

[16] = cytosolic pH regulators acting via V-ATPase – S. cerevisiae, pHLuorin, HTS validation (AID 504600; in the data active means response above about 15%;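 further: plate controls were DMSO for no effect and reference compound for full effect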); details: V-ATPase proton transport, at 10 µM, stronger effect = higher value
[17] = tested on: anti-desmoglein-3 scFv antibody binding to human DSG3; assay: blockers of pathogenic pemphigus antibody–desmoglein-3 binding – biochemical, validation compound set, bead-based, flow cytometry, pilot screen (AID 588368;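 active means binding below the plate cutoff, the plate median minus 3 SD, with a reading above zero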;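 further: signal is the median channel fluorescence of bead-bound GFP antibody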); details: Protein G beads, DSG3-Fc, scFv-GFP binding, at 10 µM, stronger effect = lower value
[18] = Nile Red efflux blockade in pump-expressing yeast – validation compound set, multiplex, phenotypic, pilot screen (AID 588506);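 further: Nile Red retained in cells so higher fluorescence means more efflux inhibition; 0 = negative control wells and 1 = enniatin B 25 µM full block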; details: S. cerevisiae pump-expressing triplex, Nile Red efflux flow cytometry; at 10 µM; stronger effect = higher value; the pumps come from Candida albicans
[19] = target: ATP-binding cassette sub-family B member 6 (Homo sapiens) (UniProt Q9NP58); assay: blockers of ABCB6-driven porphyrin uptake – K562-ABCB6 cells, flow cytometry, validation set, pilot screen (AID 588550;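 active means inhibition above the screen-wide mean plus 3 SD, about 51%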;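 further: 0% = DMSO wells and 100% = benzethonium chloride 70 µM positive control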); details: K562-ABCB6 porphyrin accumulation, 1 h, at 10 µM, stronger effect = higher value
Sequence of ATP-binding cassette sub-family B member 6 (Homo sapiens) (Q9NP58 whole entry, looked up): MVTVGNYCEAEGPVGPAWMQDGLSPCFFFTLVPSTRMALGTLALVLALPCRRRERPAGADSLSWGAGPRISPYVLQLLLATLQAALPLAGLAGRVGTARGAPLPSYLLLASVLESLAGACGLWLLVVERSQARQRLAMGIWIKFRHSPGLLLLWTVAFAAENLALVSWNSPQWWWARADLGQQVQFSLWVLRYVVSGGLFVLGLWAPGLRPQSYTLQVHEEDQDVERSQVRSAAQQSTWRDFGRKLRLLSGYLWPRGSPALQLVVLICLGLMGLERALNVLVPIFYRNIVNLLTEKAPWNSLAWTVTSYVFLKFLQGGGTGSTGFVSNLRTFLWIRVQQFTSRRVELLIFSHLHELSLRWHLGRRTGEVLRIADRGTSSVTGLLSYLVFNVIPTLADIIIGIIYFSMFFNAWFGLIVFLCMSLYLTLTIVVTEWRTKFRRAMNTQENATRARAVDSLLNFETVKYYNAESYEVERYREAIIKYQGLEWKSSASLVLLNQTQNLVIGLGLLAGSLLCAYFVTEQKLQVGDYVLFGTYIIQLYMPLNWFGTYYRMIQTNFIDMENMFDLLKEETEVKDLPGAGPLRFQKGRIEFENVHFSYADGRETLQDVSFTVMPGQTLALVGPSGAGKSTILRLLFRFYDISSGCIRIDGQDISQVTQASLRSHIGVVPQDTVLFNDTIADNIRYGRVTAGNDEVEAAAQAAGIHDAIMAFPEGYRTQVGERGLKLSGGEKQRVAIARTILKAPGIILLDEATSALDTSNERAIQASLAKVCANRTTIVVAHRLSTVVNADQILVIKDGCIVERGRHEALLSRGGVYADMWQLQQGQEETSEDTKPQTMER

[20] = AML differentiation inducers, ER-HoxA9 marrow cells – cell-based, GFP/MAC1 double positive, flow cytometry, validation set, primary screen (AID 588685;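 active means differentiation response of at least 50%, scaled between solvent and reference control, from cells with both markers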;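 further: compound exposure lasts four days before antibody staining and flow analysis; 0% = DMSO wells and 100% = 5 µM fulvestrant positive control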); details: stronger effect = higher value, normalized: vehicle 0, fulvestrant 100
[21] = measured here: daughter cell gate
[22] = measured here: mother cell gate
[23] = measured here: daughter cell gate response
[24] = measured here: mother cell gate response

C[C@]12CC[C@H]3[C@@H](CCC4=CC(=O)CC[C@@]43C)[C@@H]1CC[C@@H]2C(=O)CO
98.4%: GFP response vs DMSO [6, 22]
106%: GFP response relative to DMSO [7, 23] | GFP response relative to DMSO [7, 24]
91.2%: GFP response, % of DMSO [9, 22]
89.9%: GFP response, % of DMSO [9, 21]
inactive: percent of DMSO control GFP [1] 93.7% | GFP response vs DMSO [2] 119% | percent response of DMSO control [3] 102% | GFP response vs DMSO [4] 84.7% | GFP response, % of DMSO [5] 84.3% | GFP response vs DMSO [6] 97.8% | GFP response relative to DMSO [7] 107% | GFP response vs DMSO [8] 93.5% | GFP response, % of DMSO [9] 91.3% | vesicle binding response [10] 201% | inhibition [11] -13.9% | superoxide response (% of plate) [12] 104% | aptamer binding inhibition [13] -4% | response [14] -2.3% | inhibition [15] 11.7% | response [16] -4.52% | binding (% of control) [17] 111% | efflux inhibition (fraction of control) [18] -0.02 | inhibition [19] 7% | differentiation response [20] 14.7%
95.3%: GFP response vs DMSO [6, 21]
56.7%: double positive events [10]

O=C(NC1CCCCC1)N1CCc2[nH]c3ccccc3c2C1
inactive: percent of DMSO control GFP [1] 89.3% | percent response of DMSO control [3] 119% | GFP response vs DMSO [4] 83.6% | GFP response, % of DMSO [5] 93.1% | GFP response vs DMSO [6] 98.8% | GFP response relative to DMSO [7] 97.9% | GFP response vs DMSO [8] 100% | GFP response, % of DMSO [9] 107% | vesicle binding response [10] 212% | inhibition [11] 24.9% | superoxide response (% of plate) [12] 90.3% | aptamer binding inhibition [13] 3% | response [14] 10.8% | inhibition [15] 12.6% | response [16] 13.8% | binding (% of control) [17] 219% | efflux inhibition (fraction of control) [18] 0.27 | inhibition [19] 6% | differentiation response [20] 10.6%
active: GFP response vs DMSO [2] 147%
61.4%: double positive events [10]
107%: GFP response, % of DMSO [9, 22]
97.6%: GFP response relative to DMSO [7, 23]
98.3%: GFP response relative to DMSO [7, 24]
105%: GFP response, % of DMSO [9, 21]
98.5%: GFP response vs DMSO [6, 22]
98.1%: GFP response vs DMSO [6, 21]

CCCCCCCC(=O)OCC(=O)[C@@]1(O)CC[C@H]2[C@@H]3CCC4=CC(=O)CC[C@]4(C)[C@H]3[C@@H](O)C[C@@]21C
92.6%: GFP response, % of DMSO [9, 22]
inactive: percent of DMSO control GFP [1] 102% | GFP response vs DMSO [2] 107% | percent response of DMSO control [3] 98.9% | GFP response vs DMSO [4] 96.6% | GFP response, % of DMSO [5] 98.3% | GFP response vs DMSO [6] 96.5% | GFP response relative to DMSO [7] 94.1% | GFP response vs DMSO [8] 103% | GFP response, % of DMSO [9] 93.1% | vesicle binding response [10] 182% | inhibition [11] 11% | superoxide response (% of plate) [12] 108% | aptamer binding inhibition [13] 4% | response [14] 0.19% | inhibition [15] -9.35% | response [16] 10.5% | binding (% of control) [17] 97.1% | inhibition [19] 14% | differentiation response [20] 5.13%
94%: GFP response, % of DMSO [9, 21]
active: efflux inhibition (fraction of control) [18] 0.74
96.9%: GFP response vs DMSO [6, 22]
92.9%: GFP response relative to DMSO [7, 23]
95.9%: GFP response vs DMSO [6, 21]
96.4%: GFP response relative to DMSO [7, 24]
58.8%: double positive events [10]
